Assay results reported in PubChem BioAssay AID588354 (The Scripps Research Institute Molecular Screening Center, 2011).
Hit rate of the full screen: of about 360,000 compounds, about 430 (0.12%) were called active. The list comes from a sample in which actives are over-represented; it also holds similar structures and randomly drawn compounds. Unmarked numbers belong to inactive results.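 How the source made its calls: active means inhibition above the campaign mean plus 3 SD, with each screening campaign given its own cutoff (cut at about 60% in these data); inactive means the rest.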

Molecular target: Nuclear receptor coactivator 1 (Homo sapiens) (UniProt Q15788)
Test: SRC1 coactivator transcriptional activity inhibitors, primary screen, cell-based, luminescence (AID 588354);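 further: 0% = DMSO treated cells and 100% = gossypol at 36 µM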
Conditions: HEK293 GAL4-SRC1 luciferase reporter, at 3.6 µM, hits give high values

Chain of Nuclear receptor coactivator 1 (Homo sapiens) (Q15788 whole entry, looked up): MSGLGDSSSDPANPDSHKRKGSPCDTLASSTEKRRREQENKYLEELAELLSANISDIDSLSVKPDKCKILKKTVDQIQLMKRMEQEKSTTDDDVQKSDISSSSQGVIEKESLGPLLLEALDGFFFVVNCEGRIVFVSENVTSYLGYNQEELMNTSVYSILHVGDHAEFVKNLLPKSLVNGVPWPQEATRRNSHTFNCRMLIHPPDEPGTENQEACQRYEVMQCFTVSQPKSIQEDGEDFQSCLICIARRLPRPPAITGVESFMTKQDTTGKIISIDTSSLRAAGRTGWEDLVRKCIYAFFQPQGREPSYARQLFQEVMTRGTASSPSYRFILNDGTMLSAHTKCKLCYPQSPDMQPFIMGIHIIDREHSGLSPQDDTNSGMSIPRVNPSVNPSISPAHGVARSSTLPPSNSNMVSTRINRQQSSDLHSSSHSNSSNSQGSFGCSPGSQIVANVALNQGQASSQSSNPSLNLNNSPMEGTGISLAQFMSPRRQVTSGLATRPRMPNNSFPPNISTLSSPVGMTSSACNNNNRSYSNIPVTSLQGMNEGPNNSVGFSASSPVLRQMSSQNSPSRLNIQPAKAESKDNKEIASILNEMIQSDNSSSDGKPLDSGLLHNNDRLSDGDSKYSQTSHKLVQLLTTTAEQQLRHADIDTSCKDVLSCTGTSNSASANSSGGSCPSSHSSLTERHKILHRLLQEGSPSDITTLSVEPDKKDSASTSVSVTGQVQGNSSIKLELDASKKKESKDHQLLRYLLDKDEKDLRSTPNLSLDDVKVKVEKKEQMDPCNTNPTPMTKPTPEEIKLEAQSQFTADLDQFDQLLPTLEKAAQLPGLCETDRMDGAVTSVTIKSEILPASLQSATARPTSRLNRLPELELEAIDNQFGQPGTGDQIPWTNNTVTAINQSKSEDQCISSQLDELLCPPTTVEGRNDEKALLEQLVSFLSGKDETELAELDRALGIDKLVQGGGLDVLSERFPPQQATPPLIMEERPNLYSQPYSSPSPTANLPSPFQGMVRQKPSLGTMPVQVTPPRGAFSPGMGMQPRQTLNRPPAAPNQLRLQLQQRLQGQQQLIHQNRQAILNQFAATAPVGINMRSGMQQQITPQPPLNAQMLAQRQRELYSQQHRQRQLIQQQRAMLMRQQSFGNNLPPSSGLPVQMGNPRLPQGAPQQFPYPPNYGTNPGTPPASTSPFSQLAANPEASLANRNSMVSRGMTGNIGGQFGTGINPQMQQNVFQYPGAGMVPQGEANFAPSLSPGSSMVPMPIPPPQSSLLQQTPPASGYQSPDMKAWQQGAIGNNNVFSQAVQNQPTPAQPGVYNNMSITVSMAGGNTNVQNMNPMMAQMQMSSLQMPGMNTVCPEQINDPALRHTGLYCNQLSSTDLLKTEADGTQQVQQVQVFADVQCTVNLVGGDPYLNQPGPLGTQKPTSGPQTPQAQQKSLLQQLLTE

Row | SMILES | inhibition
1 | Cc1cc(NC(=O)CSc2nccn2-c2ccc([N+](=O)[O-])cc2)no1 | -17%
2 | C=CCOc1ccccc1/C=N/NC(=O)Cc1ccccc1 | -8.79%
3 | O=C(O)C1C2CC2CN1C(=O)c1ccc(Cl)cc1Cl (configuration not stated) | 10.7%
4 | CCCCCC(O)c1cccc(OCc2ccc3ccccc3n2)c1 (configuration not stated) | -17.6%
5 | CC(C)(C)C(=O)NCCCNc1ccc([N+](=O)[O-])cc1 | -24.3%
6 | CCN(c1ccccc1)S(=O)(=O)c1ccc(OCC(=O)N2CCCC2)cc1 | -2.15%
7 | CN(Cc1cccs1)C(=O)CN1C(=O)c2ccccc2S1(=O)=O | -19.1%
8 | CC1(C)CC(N2CCN(C(c3ccccc3)c3ccccc3)CC2)=CC(=[N+]2CCCCC2)C1 | 77% (active)
9 | CC1=CC(C)(C)Nc2ccc(OC(=O)CN3C(=O)C4CCCCC4C3=O)cc21 (configuration not stated) | -14.7%
10 | CCn1nc(C)c(CNC(=O)C2CCC(=O)N(Cc3cccc(F)c3)C2)c1C (configuration not stated) | -37.5%
11 | Cc1nc(-c2ccccc2)sc1-c1nc(-c2ccccc2)ncc1S(=O)(=O)c1ccccc1 | 7.02%
12 | CCN(CC)C(=O)CSC1c2ccccc2C(=O)N1c1ccccc1 (configuration not stated) | -5.03%
13 | CC1(C(=O)O)CCC(C(=O)Nc2ccc(Cl)c(Cl)c2)C1(C)C (configuration not stated) | 1.51%
14 | CC(C)CCNC(=O)CCNS(=O)(=O)c1ccc(Cl)cc1 | -13%
15 | CCOC(=O)NC(=O)CSc1nnc(SCCC(=O)O)s1 | -8.78%
16 | CC1CCCN(CCOCCOc2ccccc2-c2ccccc2)C1 (configuration not stated) | 9.99%
17 | CCCNC(=O)C1(C)CCN(C(=O)c2ccccc2OC(F)(F)F)C1 (configuration not stated) | -5.22%
18 | Cc1ccc(NC(=O)CN2CCC3(O)CCCCC3C2c2ccc3c(c2)OCO3)c(C)c1 (configuration not stated) | 5.71%
19 | Clc1ccc(Cn2ncc3c(NCc4cccnc4)ncnc32)cc1 | -4.66%
20 | O=C(NC1CCCC1)C(c1ccc(N2CCOCC2)cc1)N(C(=O)c1ccco1)c1ccccc1F (configuration not stated) | 5.48%
21 | COC(=O)Cc1[nH]n(-c2nc3ccccc3s2)c(=O)c1C(C)=Nc1ccc(OC)cc1 | 81.3% (active)
22 | CC(C)Oc1ccc(/C=N/NC(=O)c2nnn(-c3nonc3N)c2CN(C)C2CCCCC2)cc1 | 7.06%
23 | Cc1cc(C)n2nc(C(=O)N(C)C(c3ccccc3)c3ccccc3)nc2n1 | -3.03%

Row | SMILES | inhibition
24 | Cc1ccc(CSCC2Nc3ccc(C(=O)N4CCN(c5ccc(F)cc5)CC4)cc3NC2=O)cc1 (configuration not stated) | 2.74%
25 | CC1CC(NC(=S)N(C)C)CC(C)(C)C1 (configuration not stated) | 0.06%
26 | CCC(C)NC(=O)c1cc(Cl)ccc1OC (configuration not stated) | 3%
27 | CCC(C)c1ccccc1NC(=O)CN(C)CC(=O)Nc1ccccc1SC (configuration not stated) | 3.11%
28 | COc1ccc(OC)c(Nc2nc3ccccc3n3cnnc23)c1 | 1.7%
29 | CC(Oc1ccc(Cl)cc1Cl)C(=O)/C=C/N(C)C (configuration not stated) | -17.4%
30 | CCOc1ccc(S(=O)(=O)N2CCN(C(=O)c3oc4ccccc4c3C)CC2)cc1 | -3.94%
31 | FC(F)(F)c1nc(-c2ccccc2)ncc1-c1nnnn1-c1ccccc1 | 2.72%
32 | Brc1ccc2ncnc(NCc3cccnc3)c2c1 | 66.1% (active)
33 | Cc1cccc(C)c1Cn1c(C)c(C(=O)NCc2cccc(Cl)c2)sc1=O | -0.2%
34 | Cc1ccc(S(=O)(=O)N2CCN=C2SCc2c(F)cccc2Cl)cc1 | -14.6%
35 | CC(C)C[C@H](NC(=O)C1CCC(CNC(=O)[C@@H]2CCCN2C(=O)OC(C)(C)C)CC1)C(=O)O (some centres not stated) | 16%
36 | COc1ccc(CNC(=O)CN2C(=O)c3ccccc3S2(=O)=O)cc1 | 2.81%
37 | CCC(C)C(=O)Nc1cc([N+](=O)[O-])ccc1Cl (configuration not stated) | -3.1%
38 | COc1cccc(/C=C(/CC(=O)Nc2ccc(N3CCOCC3)cc2)c2nc3ccccc3s2)c1 | -38.5%
39 | CCN(CC)S(=O)(=O)c1ccc(N2CCN(C)CC2)c(NC(=O)Nc2ccccc2F)c1 | -0.49%
40 | CS(=O)(=O)Nc1ccccc1C(=O)OCC(=O)NC1CC1 | -13.3%
41 | CC(=O)Nc1ccc(C(=O)Nc2cc(S(=O)(=O)N3CCOCC3)ccc2N2CCOCC2)cc1 | -2.37%
42 | COc1ccc(OC)c(S(=O)(=O)Nc2cccc(-c3ccc4nncn4n3)c2)c1 | -20.7%
43 | O=C(Nc1cc(S(=O)(=O)N2CCOCC2)ccc1N1CCOCC1)c1c(F)cccc1Cl | 4.42%
44 | CN(C)c1ccc(CSc2ccccc2)cc1 | -41.4%
45 | CC(CCn1cccn1)NC(=O)CCc1nnc(CCc2ccccc2)o1 (configuration not stated) | 11.7%
46 | CCCCOC(=O)NCN1C(=O)C2C3C=CC(C3)C2C1=O (configuration not stated) | 1%

Row | SMILES | inhibition
47 | CSCCC(NC(=O)c1ccc(Cl)cc1Cl)C(=O)NNC(=O)c1csc(N2CCOCC2)n1 (configuration not stated) | -17%
48 | Clc1ccc2nc(CSc3ccccc3)cn2c1 | -91.3%
49 | O=S(=O)(c1ccc(Cl)cc1)c1nc(-c2ccccc2F)oc1NCCN1CCOCC1 | -8.54%
50 | COc1ccc(N2CCN(C(=O)Cn3cnc4sc(C)c(S(=O)(=O)N5CCOCC5)c4c3=O)CC2)cc1 | 1.72%
51 | CCOc1ccc(CNC(=O)C2CC(=O)N(C3CCCC3)C2)cc1OC (configuration not stated) | -4.04%
52 | CC(=O)NC1(c2ccc(F)cc2)CCN(C(=O)c2c(F)cccc2F)CC1 | -14.7%
53 | Cc1cccc(C(=O)N2CCCC(Nc3ccc(C(C)C)cc3)C2)n1 (configuration not stated) | 1.61%
54 | CCN(CC)C(=O)C1=C(C)N(Cc2ccccc2)C(=O)C(CC(=O)NC(c2ccccc2)c2ccccc2)C1 (configuration not stated) | -24.8%
55 | N#CCCN(C(=O)Nc1ccc(Cl)c(Cl)c1)C1CCCCC1 | 4.76%
56 | CC(C)(C)c1nc2ccccc2c(=O)n1N1C(=O)c2ccccc2C1=O | 6.03%
57 | Cc1ccccc1-c1cc(C(=O)NCC2CC2)n(CC2CC(c3cccnc3)=NO2)n1 (configuration not stated) | 2.14%
58 | COc1ccc2c(c1)N(C)/C(=C1/SC(=S)N(NC(C)=O)C1=O)S2 | -35.2%
59 | COCCOC1CCN(C(=O)c2ccc(OC)c(OC3CCN(C(C)C)CC3)c2)CC1 | -0.27%
60 | O=C(NCc1ccccc1)C(c1ccco1)N(C(=O)c1csnn1)c1ccccc1F (configuration not stated) | -7.13%
61 | CN1CCN(C(=O)C(=O)c2cn(CC(=O)N3CCCC3)c3ccccc23)CC1 | -22.3%
62 | Cc1cc(C)cc(NC(=O)CSCc2cnn(-c3ccccc3)c2-n2cccc2)c1 | 0.69%
63 | COc1ccc(Nc2ncnc3ccc(Br)cc23)c(OC)c1 | 81.9% (active)
64 | CCN(C(=O)COC(=O)CCOc1cccc(C)c1)c1c(N)n(Cc2ccccc2)c(=O)[nH]c1=O | 4.13%
65 | Cc1ccnc2nc(C(=O)OCC(=O)N(CC(C)C)CC(C)C)nn12 | 2.84%
66 | COc1ccc(CCN2C(=O)N(c3ccc(OC)cc3)C(=O)C2CC(=O)Nc2ccc(OC)cc2)cc1 (configuration not stated) | -12.4%
67 | Cc1cc(C)nc(-n2ncc3c2CC(c2ccc(C(C)C)cc2)CC3=O)n1 (configuration not stated) | -16.7%
68 | O=C(CN1C(=O)c2ccccc2S1(=O)=O)N1CCc2ccccc21 | 73% (active)
69 | CCOc1cc(/C=N/NC(=O)c2c(C)nc3ccc(Cl)cn23)ccc1O | 0.11%

Row | SMILES | inhibition
70 | CN(Cc1ccc(CNC[C@H]2O[C@@H](n3cnc4c(N)ncnc43)[C@H](O)[C@@H]2O)o1)S(C)(=O)=O | -4.89%
71 | C[C@H]1CN([C@@H](C)CO)C(=O)c2cc(Br)cnc2O[C@H]1CN(C)S(=O)(=O)c1cccs1 | -44.2%
72 | OCCCNc1nccc(-c2cc(Nc3cccc(Cl)c3)ncn2)n1 | 73.6% (active)
73 | O=C(Nc1cc(-c2nc3ncccc3o2)ccc1Cl)c1ccco1 | -8.08%
74 | Cc1cc2c(cc1C)N(Cc1ccccc1)C1=NCCCN12 | 21.9%
75 | COCC1CCCN(Cc2nc(-c3ccc4c(c3)OCO4)no2)C1 (configuration not stated) | -70.5%
76 | COc1cc2c3c(c1)/C(=C1/SC(=S)NC1=O)C(=O)N3C(C)(C)C=C2C | -18%
77 | O=C(COC(=O)CCOc1ccccc1)Nc1cc(S(=O)(=O)N2CCCCC2)ccc1Cl | -9.87%
78 | CCn1c(C(C)C)n[nH]c1=S | -20.3%
79 | O=C(O)COCC(=O)NCc1csc2ccc(Cl)cc12 | 11.9%
80 | COc1ccc(Cn2cccc(NC(=O)Nc3ccc(C#N)cc3)c2=O)cc1 | 13.7%
81 | CCSc1sc(CC)cc1C=O | -14.9%
82 | Cn1c(-c2ccc(C(F)(F)F)cc2)cc2onc(-c3ccccc3)c2c1=O | -53.3%
83 | CC1CCCCC12NC(=O)N(CC(=O)N1CCN(c3ccccc3)CC1)C2=O (configuration not stated) | 1.99%
84 | COc1ccccc1C(=O)NC(=O)COC(=O)c1ccco1 | 3.45%
85 | CCn1nc(NC(=O)c2ccco2)c2cc3ccc(C)cc3nc21 | 5.64%
86 | O=C(NCc1ccccc1Cl)C1CCCN1S(=O)(=O)c1ccc(F)cc1 (configuration not stated) | -10.6%
87 | CCCCN(C(=O)CCNC(=O)NC12CC3CC(CC(C3)C1)C2)c1c(N)n(CCCC)c(=O)[nH]c1=O | 4.35%
88 | O=c1ccc2c(-c3ccccc3S(=O)(=O)O)c3ccc(O)c(O)c3oc-2c1O | 13.4%
89 | C=CCN1C=C(C(=O)c2ccccc2)C(=O)CC1 | -2.55%
90 | O=C(c1ccc[nH]c1=S)N1CCN(S(=O)(=O)c2ccc(Br)cc2Cl)CC1 | -3.09%
91 | O=C(Nc1cccc(Cc2ccccc2)c1)Nc1ccc2nc([C@@H]3O[C@H](CO)[C@@H](O)[C@H](O)[C@H]3O)[nH]c2c1 | -1.54%
92 | O=C(NN=Cc1ccccc1O)NN=Cc1ccccc1O | 63% (active)
